For 14 compounds, outcome and Potency results are on record in PubChem BioAssay (Tox21).

The nature of assay [1]: qHTS assay to test for compound auto fluorescence at 535 nm (green) in HEK293 cells (AID 720680). For orientation: Quantitative high-throughput screening tests each substance at several concentrations.
Assay [2] is described as follows: qHTS assay to test for compound auto fluorescence at 460 nm (blue) in HEK293 cell free culture (AID 720681). In short, it runs like this: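 Test compounds were pinned into cell-free culture medium (DMEM with 10% FBS) and fluorescence was read directly at Ex/Em 405/460 nm. Signals were expressed as fluorescence equivalents of triamterene, with DMSO vehicle as control.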

Assay [3] can be described thus: qHTS assay to test for compound auto fluorescence at 535 nm (green) in HEK293 cell free culture (AID 720682). In short, it runs like this:
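Read-out: 485/535 nm fluorescence intensity, calibrated against fluorescein. Medium only (DMEM + 10% FBS, no cells); test compound or DMSO vehicle added by pintool before plate reading.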

The nature of assay [4]: qHTS assay to test for compound auto fluorescence at 590 nm (red) in HEK293 cell free culture (AID 720683). Summed up:
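Tox21 10K library compounds were pinned into cell-free DMEM with 10% FBS and fluorescence was read at excitation 540 nm. Activity is expressed as Rose Bengal sodium equivalency.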

A short description of assay [5]: qHTS assay to test for compound auto fluorescence at 590 nm (red) in HepG2 cell free culture (AID 720684). Summed up:
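Red fluorescence (540 nm excitation, 590 nm emission) was measured after compound transfer into cell-free MEM supplemented with 10% FBS. Values are equivalencies against Rose Bengal sodium.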

Assay [6] is described as follows: qHTS assay to test for compound auto fluorescence at 460 nm (blue) in HepG2 cell free culture (AID 720685). Summed up:
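Compound (23 nL) or DMSO pinned into cell-free MEM with 10% FBS; blue fluorescence read at 405/460 nm excitation/emission, expressed as auto-fluorescence equivalency to triamterene.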

Assay [7] in a line: qHTS assay to test for compound auto fluorescence at 535 nm (green) in HepG2 cell free culture (AID 720686).
Assay [8] in a line: qHTS assay to test for compound auto fluorescence at 460 nm (blue) in HepG2 cells (AID 720687). Summed up: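 Cells (2,000/well in MEM with 10% FBS) attached overnight at 37 C, then were exposed to compound or DMSO for 1 hr at 37 C, 5% CO2. Fluorescence read at Ex/Em 405/460 nm, expressed as triamterene-equivalent signal.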
Assay [9] is described as follows: qHTS assay to identify small molecule antagonists of the glucocorticoid receptor (GR) signaling pathway - cell viability counter screen (AID 720693). Further: nearly all actives have a fitted effect of over 55% in size.
Assay [10] in a line: qHTS assay for identifying genotoxic compounds that show differential cytotoxicity against isogenic chicken DT40 cell lines with known DNA damage response pathways - wild type cell line (AID 743012). Further: nearly all actives have a fitted effect of over 60% in size. Further: potency means the concentration at half of the fitted maximal effect. In short, it runs like this: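 Wild-type DT40 cells (300/well) exposed to compounds for 40 hours at 37 C/5% CO2. Viability read by CellTiter-Glo luminescence after 30 min at room temperature.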

A short description of assay [11]: qHTS assay to identify small molecule antagonists of the androgen receptor (AR) signaling pathway - cell viability counter screen (AID 743033; further: nearly all actives have a fitted effect of over 45% in size).
A short description of assay [12]: qHTS assay to identify small molecule antagonists of the androgen receptor (AR) signaling pathway using the MDA cell line - cell viability counter screen (AID 743041; further: nearly all actives have a fitted effect of over 45% in size). Summed up:
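MDA-kb2 AR-luc human breast carcinoma cells (MMTV-luciferase, AR/GR responsive) were treated with compounds plus R1881 agonist for 16 h at 37 °C. Viability was read as CellTiter-Fluor fluorescence in the same wells as the reporter assay.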

The target of assay [13] is Glucocorticoid receptor (Homo sapiens) (UniProt P04150). Put plainly: qHTS assay to identify small molecule agonists of the glucocorticoid receptor (GR) signaling pathway (AID 720691; active means well fitted activation curve with a large enough effect in the signal ratio in the repeat runs, not every such curve was filed as active; the % refers to the signal ratio). Summed up: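 GR-bla HeLa cells carrying a GRE-driven beta-lactamase reporter, exposed to compounds for 18 h at 37 C. Reporter activation read as fluorescence after 2 h with LiveBLAzer B/G FRET substrate at room temperature.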
Chain of Glucocorticoid receptor (Homo sapiens) (P04150 whole entry, looked up): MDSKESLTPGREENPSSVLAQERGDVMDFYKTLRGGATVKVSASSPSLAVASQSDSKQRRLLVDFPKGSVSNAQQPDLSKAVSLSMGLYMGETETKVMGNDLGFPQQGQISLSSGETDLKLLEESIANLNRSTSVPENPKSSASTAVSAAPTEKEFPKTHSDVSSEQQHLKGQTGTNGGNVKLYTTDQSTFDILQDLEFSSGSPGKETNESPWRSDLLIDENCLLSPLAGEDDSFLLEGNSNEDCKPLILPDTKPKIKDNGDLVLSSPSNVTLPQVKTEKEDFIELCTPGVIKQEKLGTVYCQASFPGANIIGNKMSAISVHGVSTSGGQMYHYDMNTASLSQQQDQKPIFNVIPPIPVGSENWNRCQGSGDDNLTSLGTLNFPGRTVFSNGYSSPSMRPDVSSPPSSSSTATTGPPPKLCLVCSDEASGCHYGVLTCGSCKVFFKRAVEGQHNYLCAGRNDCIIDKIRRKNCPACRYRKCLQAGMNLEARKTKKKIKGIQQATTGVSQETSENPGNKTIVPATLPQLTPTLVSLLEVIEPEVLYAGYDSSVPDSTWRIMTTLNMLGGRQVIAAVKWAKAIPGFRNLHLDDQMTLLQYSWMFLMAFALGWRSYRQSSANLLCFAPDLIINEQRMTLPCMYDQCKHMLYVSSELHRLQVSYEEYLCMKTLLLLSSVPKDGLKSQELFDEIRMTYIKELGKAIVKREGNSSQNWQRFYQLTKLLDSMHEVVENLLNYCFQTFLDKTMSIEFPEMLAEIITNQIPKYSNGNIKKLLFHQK

Assay [14] shares this target. Put plainly: qHTS assay to identify small molecule antagonists of the glucocorticoid receptor (GR) signaling pathway (AID 720692; active means well fitted inhibition curve with a large enough effect in the signal ratio in the repeat runs, not every such curve was filed as active; the % refers to the signal ratio). In short, it runs like this:
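GR-bla HeLa cells carrying a GRE-driven beta-lactamase reporter received compound after 4 h plating, then dexamethasone (5 nM final). After 18 h at 37C, the FRET substrate was loaded for 2 h at room temperature and fluorescence read.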

Assay [15] can be described thus: qHTS assay for identifying genotoxic compounds that show differential cytotoxicity against isogenic chicken DT40 cell lines with known DNA damage response pathways - Rev3 mutant cell line (AID 743014). Further: nearly all actives have a fitted effect of over 55% in size. Further: potency means the concentration at half of the fitted maximal effect.
Assay [16] can be described thus: qHTS assay for identifying genotoxic compounds that show differential cytotoxicity against isogenic chicken DT40 cell lines with known DNA damage response pathways - Rad54/Ku70 mutant cell line (AID 743015). Further: nearly all actives have a fitted effect of over 60% in size. Further: potency means the concentration at half of the fitted maximal effect.
In assay [17] the target is Androgen receptor (Homo sapiens) (UniProt P10275). The assay is described as follows: qHTS assay to identify small molecule agonists of the androgen receptor (AR) signaling pathway (AID 743036; active means well fitted activation curve with a large enough effect in the signal ratio in the repeat runs, with a control signal flat, not every such curve was filed as active; the % refers to the signal ratio). In short, it runs like this: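 HEK293 cells stably carrying a UAS-driven beta-lactamase reporter (GeneBLAzer AR-UAS-bla-GripTite) were plated at 2,000 cells/well, rested 4 h at 37C, then exposed to compounds in DMSO for 16 h. LiveBLAzer B/G FRET substrate was added for 2 h at room temperature; fluorescence read.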
Chain of Androgen receptor (Homo sapiens) (P10275 whole entry, looked up): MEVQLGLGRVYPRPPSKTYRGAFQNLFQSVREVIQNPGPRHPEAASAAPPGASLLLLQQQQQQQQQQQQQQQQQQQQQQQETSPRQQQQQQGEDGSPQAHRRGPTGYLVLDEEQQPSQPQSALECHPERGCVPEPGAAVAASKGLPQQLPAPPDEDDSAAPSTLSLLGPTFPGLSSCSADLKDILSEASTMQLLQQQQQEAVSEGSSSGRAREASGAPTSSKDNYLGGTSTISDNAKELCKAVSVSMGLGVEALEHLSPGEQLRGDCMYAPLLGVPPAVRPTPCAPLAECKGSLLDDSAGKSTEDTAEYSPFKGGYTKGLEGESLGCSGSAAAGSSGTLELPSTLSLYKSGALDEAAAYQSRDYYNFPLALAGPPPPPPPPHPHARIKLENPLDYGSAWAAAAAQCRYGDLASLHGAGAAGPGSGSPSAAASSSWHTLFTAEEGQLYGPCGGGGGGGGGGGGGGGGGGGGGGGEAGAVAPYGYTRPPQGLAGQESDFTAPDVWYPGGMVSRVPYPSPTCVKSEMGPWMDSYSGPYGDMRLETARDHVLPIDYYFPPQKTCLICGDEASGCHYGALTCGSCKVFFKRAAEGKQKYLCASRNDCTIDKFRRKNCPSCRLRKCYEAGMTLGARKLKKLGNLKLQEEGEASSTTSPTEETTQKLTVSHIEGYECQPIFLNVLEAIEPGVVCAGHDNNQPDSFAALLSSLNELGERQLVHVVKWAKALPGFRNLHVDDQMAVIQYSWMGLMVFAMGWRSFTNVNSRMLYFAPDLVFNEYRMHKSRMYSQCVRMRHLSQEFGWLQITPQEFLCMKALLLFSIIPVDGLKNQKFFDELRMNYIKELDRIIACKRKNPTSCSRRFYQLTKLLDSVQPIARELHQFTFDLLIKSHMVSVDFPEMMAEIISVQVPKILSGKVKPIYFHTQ

The target is the same in assay [18]. The assay is described as follows: qHTS assay to identify small molecule agonists of the androgen receptor (AR) signaling pathway using the MDA cell line (AID 743040; further: nearly all actives have a fitted effect of over 20% in size). Summed up:
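MDA-kb2 breast carcinoma cells stably carrying an MMTV-driven luciferase reporter (AR- and GR-responsive) were seeded and held 5 h at 37C, 0% CO2, then exposed to compounds in DMSO for 16 h. Luminescence was read 30 min after ONE-Glo addition.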

Assay [19] has the same target. The assay is described as follows: qHTS assay to identify small molecule antagonists of the androgen receptor (AR) signaling pathway using the MDA cell line (AID 743042; further: nearly all actives have a fitted effect of over 55% in size). In short, it runs like this: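 MDA-kb2 cells (human breast carcinoma, stably carrying an MMTV-luciferase reporter responsive to AR and GR) were plated at 3,000 cells/well and preincubated 5 hr at 37C, then given compound plus R1881 agonist for 16 h. ONE-Glo luminescence was read.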

For assay [20] the target is unchanged. Put plainly: qHTS assay to identify small molecule antagonists of the androgen receptor (AR) signaling pathway (AID 743035; active means well fitted inhibition curve with a large enough effect in the signal ratio in the repeat runs, not every such curve was filed as active; the % refers to the signal ratio). In short, it runs like this: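 HEK293 cells stably carrying UAS-beta-lactamase reporter, 2,000/well, given compounds plus R1881 agonist and incubated 16 h at 37C. LiveBLAzer B/G FRET substrate then added for 2 h at room temperature before fluorescence reading.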

Molecules are shown by their SMILES. A number with no mark means an inactive call. Records with an inconclusive call do not appear. The source made the active and inactive calls. Unless noted, the call rests on the fitted dose curve; in most records, active means well fitted curve in the direction sought with a large enough effect in the repeat runs; inconclusive means weak or mixed curves; inactive means no such curve, though single readings can be large; an effect the other way counts as inactive or inconclusive.

For the compound `CC(N)C(=O)OC(C)(C)Cc1ccc(Cl)cc1` (stereo not given), the call in assay [1], in assay [2], in [3], in assay [4], in assay [5] and in assay [6] was inactive. In addition, the compound was classed as inactive in assay [7], in [8] and in assay [9]. The Potency in assay [10] is 21.1 µM (active). The Potency result in assay [11] and in assay [12] was “inactive” in each case.

As for `CC(=O)Nc1cccc(C)c1`, the compound was called inactive in assay [1], in [2], in assay [3], in assay [4], in assay [5] and in assay [6]. Moreover, the compound was classed as inactive in assay [7], in [14] and in [9]. Also, the Potency entry in assay [13], in assay [10], in [15], in assay [16], in assay [11] and in [12] was “inactive” each time.

`Cc1cccc(C)c1OCC(C)N` (stereo not given): the outcome in assay [1], in assay [2], in assay [3], in [4], in [5] and in assay [6] was inactive. The compound was classed as inactive in [7] and in [8]. Moreover, the Potency result in assay [12] is “inactive”.

Consider `C#CC(C)N(C)C(=O)Nc1ccc(Cl)cc1` (stereo not given), for which the call in assay [1], in assay [2], in assay [3], in assay [4], in assay [5] and in [6] was inactive. In addition, the compound was called inactive in [7], in assay [8], in [9], in [17] and in assay [18]. Besides, the Potency result in assay [11], in assay [12] and in assay [19] was “inactive” each time.

With `O=C(OCC1(COC(=O)c2cccnc2)CCCC(COC(=O)c2cccnc2)(COC(=O)c2cccnc2)C1O)c1cccnc1`, the result in [1], in assay [2], in assay [3], in assay [4], in [5] and in assay [6] was inactive. Besides, the compound was called inactive in [7], in [14] and in assay [9]. Besides, the Potency result in assay [13], in assay [10], in [15], in assay [16], in assay [11] and in [12] was “inactive” in each case.

On to `O=C(CCN1CCN(CCO)CC1)N1c2ccccc2Sc2ccc(C(F)(F)F)cc21`, for which the outcome in assay [1], in assay [2], in [3], in [4], in assay [5] and in assay [6] was inactive. Besides, the outcome in [7], in assay [8], in [17] and in assay [18] was inactive. Also, the Potency in assay [10] is 26.6 µM (active); in [15], 29.8 µM (active); in assay [16], 29.8 µM (active). In addition, the Potency result in [11], in assay [20], in assay [12] and in [19] was “inactive” in each case.

On to `CC(C)C(=O)OCCc1ccccc1`, for which the compound was classed as inactive in assay [1], in [2], in assay [3], in assay [4], in [5] and in assay [6]. Besides, the result in [7], in assay [8] and in assay [9] was inactive. Also, the Potency entry in [10], in [15], in assay [11] and in assay [12] was “inactive” each time.

Regarding `CCC(C)NC(N)=O` (stereo not given), the compound was called inactive in assay [1], in [2], in assay [3], in [4], in assay [5] and in assay [6]. The compound was classed as inactive in [7], in [8], in assay [9], in assay [17] and in assay [18]. Moreover, the Potency result in assay [10], in assay [16], in [11], in [20] and in assay [19] was “inactive” each time.

With `COCCOC(=O)C1=C(C)NC(C)=C(C(=O)OC(C)C)C1c1cccc([N+](=O)[O-])c1` (stereo not given), the result in assay [1], in [2], in assay [3], in assay [4], in [5] and in assay [6] was inactive. Also, the outcome in [7] and in [8] was inactive. Further, the Potency in assay [10] is 26.6 µM (active); in assay [15], 26.6 µM (active); in [16], 23.7 µM (active). Besides, the Potency result in assay [11] and in assay [12] was “inactive” throughout.

Consider `C=CC(OCC)OCC`, for which the outcome in assay [1], in assay [2], in assay [3], in [4], in assay [5] and in assay [6] was inactive. The result in [7], in [8] and in assay [9] was inactive. The Potency entry in assay [10], in assay [15], in assay [11] and in [12] was “inactive” each time.

For `COC(=O)[C@@H]1[C@H]2C[C@H]3c4[nH]c5ccccc5c4CCN3C[C@@H]2CC[C@@H]1O`, the call in assay [1], in assay [2], in assay [3], in [4], in assay [5] and in [6] was inactive. The compound was classed as inactive in assay [7], in assay [8] and in [9]. Also, the Potency result in [11] was “inactive”.

With `Cc1ccc2c(c1)OCC(=O)CO2`, the call in assay [1], in assay [2], in [3], in [4], in assay [5] and in [6] was inactive. For the same compound, the compound was classed as inactive in assay [7], in assay [14] and in assay [9]. Moreover, the Potency result in [13], in assay [10], in assay [15], in [16], in [11] and in assay [12] was “inactive” throughout.

Turning to `CC(C)(C)c1cc(CCC(=O)NN)cc(C(C)(C)C)c1O`, the compound was classed as inactive in [1], in [2], in [3], in [4], in assay [5] and in assay [6]. Besides, the call in [7] and in assay [8] was inactive. Also, the Potency result in assay [11] and in [12] was “inactive” throughout.

Take `CC(=O)c1ccc2c(c1)Cc1ccccc1-2`: the compound was classed as inactive in assay [1], in [2], in assay [3], in assay [4], in [5] and in assay [6]. Further, the result in assay [7], in assay [8] and in assay [9] was inactive. In addition, the Potency entry in assay [15], in [16], in assay [11] and in assay [12] was “inactive” throughout.
